Experimental data published in PubChem BioAssay.

target: Dickkopf-related protein 1 (Homo sapiens) (UniProt O94907); test: small molecules binding DKK1 protein – biochemical, small-molecule microarray, 635 nm fluorescence scan, primary screen (AID 1106); conditions: higher = more signal;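 further: score merges emission near 667 nm with signal to noise over three replicate slides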
Sequence (O94907 whole entry, looked up): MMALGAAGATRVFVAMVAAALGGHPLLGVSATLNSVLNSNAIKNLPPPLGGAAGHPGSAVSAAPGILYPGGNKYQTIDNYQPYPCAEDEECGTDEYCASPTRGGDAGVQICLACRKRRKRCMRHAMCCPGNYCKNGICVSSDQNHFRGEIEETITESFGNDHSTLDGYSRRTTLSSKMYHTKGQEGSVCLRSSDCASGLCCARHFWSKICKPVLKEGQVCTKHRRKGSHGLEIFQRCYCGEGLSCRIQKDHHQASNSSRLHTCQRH

Row | SMILES | composite z-score
1 | COc1cc(CO)cc(I)c1O[C@H]1C=C(C(=O)NCCO)C[C@@H](N(C(=O)c2cc3ccccc3oc2=O)C2CCCCCC2)[C@@H]1O | 0.306
2 | O=C1C2C=CC(C(O)C=Cc3ccc([N+](=O)[O-])cc3)N(n3cnnc3)C2C(=O)N1Cc1ccccc1 (configuration not stated) | 0.377
3 | COCCOC(=O)N1C(=O)[C@@]2(c3ccccc31)[C@H](C(=O)N1CCc3cc(OC)c(OC)cc3C1)[C@H]1C(=O)O[C@H](c3ccccc3)[C@H](c3ccccc3)N1[C@@H]2c1ccc(O)cc1 | 0.503
4 | C#CCN(C/C=C/c1ccccc1)[C@H](CO)c1ccccc1 | 0.358
5 | O=C1OCCC=C[C@H]2OC34C=CCN(c5ccc(Cl)cc5)C(=O)[C@H]3N(CCCO)C(=O)[C@@H]4C12 (some centres not stated) | -0.455
6 | CCCCC(O)C1C=CC2C(=O)N(C)C(=O)C2N1N1CCCCC1 (configuration not stated) | 0.0003
7 | COc1cc2c(cc1OC)CN(C(=O)[C@H]1[C@@H]3C(=O)O[C@@H](c4ccccc4)[C@@H](c4ccccc4)N3[C@@H](c3ccccc3OCCO)[C@]13C(=O)Nc1ccc(C#CCCO)cc13)CC2 | 0.518
8 | COCCCNC(=O)[C@@]1(Cc2ccccc2)N=C(c2ccc(OCCCO)cc2)O[C@H]1c1ccccc1CN=[N+]=[N-] | -0.172
9 | CC(C)Cc1ccc(CN2CC[C@@H](N)C2)cc1 | -0.444
10 | C[N+](C)(C)CCCC[C@@H]1NC(=O)[C@H]2C[C@@H](C(=O)NCCCCCCNC(=O)CS)[C@@H](c3ccc(O)cc3)N2C1=O | -0.628
11 | COc1ccc(C#Cc2ccc3c(c2)[C@]2(C(=O)N3)[C@H](c3ccc(O)cc3)N3[C@H](c4ccccc4)[C@H](c4ccccc4)OC(=O)[C@H]3[C@@H]2C(=O)N2CCc3cc(OC)c(OC)cc3C2)cc1 | 0.31
12 | [N-]=[N+]=Nc1ccccc1C[C@]1(C(=O)NCC(O)CO)N=C(c2ccc(OCCCO)cc2)O[C@H]1c1ccccc1 (some centres not stated) | -0.735
13 | CC(C)(C)OC(=O)CC[C@]1(C(=O)NCCN2CCOCC2)COC(c2ccc(OCCCO)cc2)=N1 | -0.105
14 | [N-]=[N+]=NCc1ccccc1C[C@@]1(C(=O)NCC(O)CO)N=C(c2ccc(OCCCO)cc2)O[C@@H]1c1ccccc1 (some centres not stated) | -1.58
15 | CC(C)[Si](C#CCCCC#N)(Oc1ccccc1Br)C(C)C | -0.108
16 | C=CCN1Cc2ccccc2[C@@H]2OC(c3ccc(OCCCO)cc3)=N[C@]2(CCS(=O)(=O)c2ccccc2)C1=O | 1.41

Row | SMILES | composite z-score
17 | CCOC(=O)C1=C[C@@H](C(C)C)N(S(=O)(=O)c2ccc(C)cc2)[C@H]1c1ccccc1F | 0.336
18 | [N-]=[N+]=NCc1ccccc1[C@@H]1OC(c2ccc(OCCCO)cc2)=N[C@]1(CCS(=O)(=O)c1ccccc1)C(N)=O | 1.47
19 | OCCCC1=CC(C2CC2)N(Cc2cccc(OC(F)(F)F)c2)CC1 (configuration not stated) | 0.161
20 | Cc1ccc([C@H]2C(C(=O)O)=CCN2S(=O)(=O)c2ccc(C)cc2)cc1 | -0.345
21 | COc1ccc([Si](C)(C)[C@H]2[C@H](CCO)O[C@@]3(C(=O)N(Cc4ccccc4)c4ccc(N5CCCCC5=O)cc43)[C@@H]2C)cc1 | -0.0075
22 | CC#CC(=O)Oc1ccc(Br)cc1C=CC(=O)OCC | -0.382
23 | COc1cc(OC)c(C(O)C2C=CC3C(=O)NC(=O)C3N2Nc2ccccn2)cc1Br (configuration not stated) | 0.815
24 | O=C1[C@H]2C=C(I)[C@H](C[C@@H]2OCCCCO)[C@@]12CO2 | 0.062
25 | C=C(CCCC)/C(=C/C[C@H](OC(C)=O)c1ccc(OCCO)cc1)c1cnc2ccccc2c1 | 0.446
26 | COc1ccc(CCNC(=O)[C@@]2(C)c3ccccc3C(=O)N(c3ccc(C)cn3)[C@H]2c2ccc(CO)cc2)cc1 | -0.905
27 | C=CCC(OC(C)=O)[C@@H]1[C@@H](N(Cc2ccc(-c3cccc(C(F)(F)F)c3)o2)C(=O)Cc2ccc(OC)cc2)c2cc(OCCCO)ccc2N1C(=O)c1ccc2ccccc2c1 (some centres not stated) | -0.298
28 | CN(C)CCCC[C@@H]1NC(=O)[C@H]2C[C@@H](C(=O)NCCCCCN)[C@@H](c3cccc(OCCO)c3)N2C1=O | 0.453
29 | CC(=CC1CCCCC1)[C@@H](NC(=O)c1cccnc1)c1ccc(-c2ccccc2)cc1 | -0.44
30 | C=C(CCCC)/C(=C/C[C@H](OC(C)=O)c1ccccc1OCCO)c1cnc2ccccc2c1 | 0.277
31 | O=C1OCCC=C[C@H]2OC34C=CCN(CCN5CCOCC5)C(=O)[C@H]3N(CCCCCO)C(=O)[C@@H]4C12 (some centres not stated) | -0.041
32 | COC(=O)[C@@]1(Cc2ccc(F)cc2)[C@H]2c3cc(C(=O)N(C)C)n(Cc4cc(C)n(C)n4)c3C[C@H]2CN1C(=O)c1ccccc1 | 0.0455
